The results in this text go back to PubChem BioAssay.

A short description of experiment [1]: liver-stage malaria parasite growth inhibition, primary screen, cell-based, HepG2, luciferase luminescence, HepG2 viability (AID 624349; in the data active means parasite load remaining mostly below about 12%, no sharp cut-off; inactive means mostly above about 10%;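 further: 100% = mean of DMSO negative control wells on the same plate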). The following applies: P. berghei liver stage in HepG2, luciferase luminescence, concentration not given here; parasite load remaining: stronger effect = lower value; viability: measured here: HepG2 viability without parasites.
A short description of experiment [2]: growth inhibition of DIPG glioma cells, dose response, cell-based, JHH-DIPG-1, MIPE4.0, CellTiter-Glo, qHTS (AID 1347062; cut-off not given, nearly all actives have AC50 up to about 27 µM;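 on AC50: cells exposed to compound for two days before readout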). The following applies: JHH-DIPG-1 viability, CellTiter-Glo ATP luminescence.
The nature of experiment [3]: growth inhibition of DIPG glioma cells, dose response, cell-based, SU-DIPG-IV, MIPE4.0, CellTiter-Glo, qHTS (AID 1347063).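 Further: compound exposure lasted 48 hours before the viability readout.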 The following applies: SU-DIPG-IV viability, CellTiter-Glo ATP luminescence. For orientation: In ATP-based viability assays light output follows the ATP content of the culture.
Experiment [4] in a line: SU-DIPG-VI glioma cell viability, MIPE4.0 library, CellTiter-Glo luminescence, qHTS (AID 1347066).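 Further: cells exposed to compound for 48 hours before readout.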 The following applies: CellTiter-Glo ATP luminescence.
A short description of experiment [5]: sensitizers of A549 cells to miR-34 induction, primary screen, imaging, A549 dox-inducible miR-34, nuclei and caspase counts (AID 1347080;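 active means compounds whose cell count with miR-34 switched on is under 0.7 times the count with it off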). The following applies: A549 miR-34 inducible, Hoechst nuclei count, 48 h.
The nature of experiment [6]: survival rescue of mitochondrial mutant cells in low glucose, primary screen, MELAS cybrids, Rieske KO mouse fibroblasts, CellTiter-Glo (AID 1508586;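 active means mean z-score across replicates of 1.96 or higher in either the MELAS or the Rieske mutant cell line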;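 further: z relative to plate mean and SD of compound and empty wells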).
The target of experiment [7] is NAD(+) hydrolase SARM1 (Homo sapiens) (UniProt Q6SZW1). Briefly: SARM1 TIR NADase inhibitors, cell lysate, NAD-Glo luminescence (AID 1508614;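 active means compound whose remaining NAD level is above about 45 nM, limit read from the data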). The following applies: SAM-TIR HEK293T lysate NADase, at 1 µM, stronger effect = higher value.
The target of experiment [8] is Mitogen-activated protein kinase 7 (Homo sapiens) (UniProt Q13164). Briefly: ERK5 transactivation activators in reporter cells, primary screen, cell-based, HTS (AID 1508626;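 active means luciferase signal above three times the same-plate solvent-only control wells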;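 further: luciferase driven by Gal4-ERK5 fusion binding five Gal4 sites before minimal TATA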). The following applies: HeLa Gal4-ERK5 transactivation, 18 h, at 5 µM, stronger effect = higher value.
A short description of experiment [9]: viability rescue of complex I mutant cybrids, primary screen, cell-based, galactose medium, ATP luminescence (AID 1645843;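 active means z-score of at least 1.8 in each of two replicates, scored against plate mean and spread of sample wells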;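 further: positive z means more ATP and so rescue of galactose-driven cybrid death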). The following applies: complex I mutant cybrid cells, 72 h, stronger effect = higher value.
Experiment [10] can be described thus: growth inhibition of DIPG glioma cells, dose response, cell-based, SU-DIPG-XIII, MIPE5.0, CellTiter-Glo, qHTS (AID 1347064; cut-off not given, nearly all actives have AC50 up to about 23 µM). The following applies: SU-DIPG-XIII viability, CellTiter-Glo ATP luminescence.
The nature of experiment [11]: viability loss in pontine glioma line – cell-based, SU-DIPG-XXV, MIPE5.0, CellTiter-Glo, qHTS, dose response (AID 1347065; cut-off not given, nearly all actives have AC50 up to about 26 µM;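 further: cells exposed to compound for 48 hours before ATP readout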). The following applies: CellTiter-Glo ATP luminescence.
The nature of experiment [12]: SU-DIPG-XXV glioma cell viability, MIPE5.0 library, qHTS (AID 1347068; cut-off not given, nearly all actives have IC50 up to about 30 µM;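 on IC50: cells exposed to compound for 48 hours before viability readout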).
Experiment [13] is described as follows: JHH-DIPG-1 glioma cell viability, MIPE5.0 library, CellTiter-Glo luminescence, qHTS (AID 1347067; cut-off not given, nearly all actives have AC50 up to about 26 µM;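 further: cells exposed to compound for 48 hours before readout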). The following applies: JHH-DIPG-1 glioma viability, CellTiter-Glo ATP luminescence.
Experiment [14] concerns Hepatitis C virus NS3 helicase. In words: HCV NS3 helicase inhibitors, primary screen, biochemical, fluorescence polarization, LOPAC1280 library (AID 687035; in the data active means inhibition above about 37%). The following applies: Purified HCV NS3 helicase, Cy5-dT15 ssDNA binding fluorescence polarization; stronger effect = higher value; concentration not given here. On the technique in general: Polarisation of emitted light reports the rotation of a fluorescent probe.

Experiment [15] can be described thus: Cy5 fluorescence quenching or enhancement artefacts, artefact control for HCV NS3 helicase inhibitor project, biochemical, LOPAC1280 (AID 687037; call rule not given here). The following applies: Cy5-DNA-NS3h complex fluorescence interference counterscreen. (In general: Counterscreens check selectivity or assay interference.)
Experiment [16] is described as follows: phospholipid biosynthesis inhibitors in animal cells, primary screen, cell-based, LOPAC library, screen 4 (AID 1347384; call rule not given here). The following applies: phospholipid biosynthesis inhibition screen, at 10 µM.
[17] abbreviates: stronger effect = lower value, cell number ratio, induced over uninduced.
The mark [18] stands for this setting: measured here: relative caspase fold change +Dox/-Dox.
The mark [19] stands for this setting: measured here: total cells with miR-34 induction, stronger effect = lower value.
Setting [20] is: measured here: total cells without miR-34 induction.
The mark [21] stands for this setting: MELAS cybrid survival, CellTiter-Glo 48 h, stronger effect = higher value.
Setting [22] is: Rieske KO mouse fibroblast survival, CellTiter-Glo 72 h.

The structures appear in SMILES notation. Several values for one entry are separate records, joined by “and”; a condition that tells them apart may be missing. Equal values may be shown once. Records with an inconclusive call do not appear. Activity calls are given as the source filed them. Unless noted, cut-off not given; nearly all actives show AC50 up to about 30 µM.

Mitogen-activated protein kinase 7 (Homo sapiens), sequence (Q13164 whole entry, looked up, the tested form may be a part): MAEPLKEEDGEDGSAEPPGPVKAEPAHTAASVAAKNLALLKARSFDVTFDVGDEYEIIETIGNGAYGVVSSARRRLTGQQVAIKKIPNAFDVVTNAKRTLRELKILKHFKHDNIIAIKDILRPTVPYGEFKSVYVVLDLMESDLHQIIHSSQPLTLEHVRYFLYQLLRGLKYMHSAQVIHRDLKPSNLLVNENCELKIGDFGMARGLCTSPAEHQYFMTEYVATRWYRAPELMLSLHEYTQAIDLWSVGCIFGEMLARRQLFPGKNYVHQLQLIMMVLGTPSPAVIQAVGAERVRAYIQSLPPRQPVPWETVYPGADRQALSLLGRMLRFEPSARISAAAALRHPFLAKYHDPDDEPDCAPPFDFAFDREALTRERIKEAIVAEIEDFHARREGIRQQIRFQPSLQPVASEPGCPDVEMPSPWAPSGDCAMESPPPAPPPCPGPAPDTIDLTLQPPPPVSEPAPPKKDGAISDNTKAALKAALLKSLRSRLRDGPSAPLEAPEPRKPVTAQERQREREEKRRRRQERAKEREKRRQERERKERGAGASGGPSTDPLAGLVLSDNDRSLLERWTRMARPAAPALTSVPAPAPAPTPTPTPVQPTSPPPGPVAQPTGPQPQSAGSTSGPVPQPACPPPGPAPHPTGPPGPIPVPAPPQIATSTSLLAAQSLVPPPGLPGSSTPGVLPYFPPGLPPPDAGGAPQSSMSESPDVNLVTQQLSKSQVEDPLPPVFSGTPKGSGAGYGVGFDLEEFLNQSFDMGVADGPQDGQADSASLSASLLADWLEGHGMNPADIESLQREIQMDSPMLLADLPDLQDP
NAD(+) hydrolase SARM1 (Homo sapiens), sequence (Q6SZW1 whole entry, looked up, the tested form may be a part): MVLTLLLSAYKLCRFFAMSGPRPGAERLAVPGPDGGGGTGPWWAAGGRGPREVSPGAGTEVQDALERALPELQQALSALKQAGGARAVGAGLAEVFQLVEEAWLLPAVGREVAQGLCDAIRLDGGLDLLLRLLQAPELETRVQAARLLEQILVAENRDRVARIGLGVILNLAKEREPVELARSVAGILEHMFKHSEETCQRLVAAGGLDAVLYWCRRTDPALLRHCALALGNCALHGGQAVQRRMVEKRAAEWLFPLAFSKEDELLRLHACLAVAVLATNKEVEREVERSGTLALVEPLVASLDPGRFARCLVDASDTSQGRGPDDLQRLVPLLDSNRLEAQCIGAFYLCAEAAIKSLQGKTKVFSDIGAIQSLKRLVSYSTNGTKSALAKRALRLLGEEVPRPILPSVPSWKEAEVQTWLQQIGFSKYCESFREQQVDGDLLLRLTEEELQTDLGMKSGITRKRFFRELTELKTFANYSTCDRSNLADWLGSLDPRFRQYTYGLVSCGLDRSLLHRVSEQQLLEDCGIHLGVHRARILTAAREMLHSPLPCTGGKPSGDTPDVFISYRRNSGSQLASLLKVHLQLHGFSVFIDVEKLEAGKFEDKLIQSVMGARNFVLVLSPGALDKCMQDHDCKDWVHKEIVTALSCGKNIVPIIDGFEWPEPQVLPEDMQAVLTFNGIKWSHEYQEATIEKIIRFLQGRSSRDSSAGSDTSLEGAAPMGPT

The term viability denotes a read-out of living cells in per cent, often relative to untreated cells. Turning to `NC[C@@H]1O[C@H](O[C@H]2[C@@H](O)[C@H](O[C@@H]3[C@@H](O)[C@H](N)C[C@H](N)[C@H]3O[C@H]3O[C@H](CN)[C@@H](O)[C@H](O)[C@H]3N)O[C@@H]2CO)[C@H](N)[C@@H](O)[C@@H]1O`, in experiment [1], the parasite load remaining is 49.2% (inactive) and 45.9% (inactive). In [1], the viability is 48% and 104%. Also, the call in experiment [2], in experiment [3] and in experiment [4] was inactive. Besides, the fold change in experiment [5] (setting [17]) is 0.891 (inactive) and 0.964 (inactive); in experiment [5] (setting [18]) it was 0.356 and 1.26. Besides, the cell count in experiment [5] (setting [19]) is 8260 and 10600; in [5] (setting [20]), 9270 and 11000. Also, the z-score was -0.364 (inactive) and -0.26 (inactive) in [6] (setting [21]); -0.155 and -1.25 in [6] (setting [22]); 0.135 (inactive) in experiment [9]. In addition, in [7], the remaining NAD is 10 nM (inactive). The luciferase signal in experiment [8] was 28 AU (inactive).

Take `CNC1[C@@H](O)C(O[C@@H]2C(O)C(O[C@H]3O[C@H]([C@@H](C)NC)CC[C@H]3N)[C@@H](N)C[C@H]2N)OC[C@]1(C)O` (stereo not given in full): the compound was classed as inactive in [2], in experiment [3] and in [4].

For the compound `COc1ccc(-c2c(-c3ccc(O)cc3O)n[nH]c2C)cc1`, the result in experiment [2], in experiment [10], in experiment [11], in experiment [4] and in experiment [12] was inactive. Moreover, the fold change is 0.931 (inactive) in experiment [5] (setting [17]) and 0.724 in [5] (setting [18]). The cell count in experiment [5] (setting [19]) worked out at 7090; in experiment [5] (setting [20]) it was 7620. The z-score is 0.614 (inactive) in [6] (setting [21]), -0.216 in experiment [6] (setting [22]) and -1.81 (inactive) in experiment [9].

Turning to `CCc1nc(-c2cccc(C)c2)c(-c2ccnc(NC(=O)c3ccccc3)c2)s1`, the result in [2] and in [3] was inactive. Besides, the fold change in experiment [5] (setting [17]) is 0.974 (inactive); in experiment [5] (setting [18]) it was 0.928. In addition, the cell count in [5] (setting [19]) turned out to be 5690; in [5] (setting [20]), 5840. The z-score was 0.655 (inactive) in experiment [6] (setting [21]) and 0.137 in experiment [6] (setting [22]).

With `C[C@H](c1ccc(F)cc1CCCC(=O)O)N(c1cc(F)ccc1F)S(=O)(=O)c1ccc(Cl)cc1`, the call in [2], in experiment [3], in experiment [4], in experiment [13] and in experiment [12] was inactive.

What is called AC50 is the concentration giving half of the maximal activity seen. One may read the IC50 as the concentration needed to halve the response being measured. With `N#Cc1c(C2CCNCC2)cc(-c2c(O)cccc2OCC2CC2)nc1N`, in experiment [1], the parasite load remaining is 29.7% (inactive) and the viability turned out to be 88.8%. The AC50 in experiment [2] was 23.5 µM (active). Also, in experiment [3], the half-maximal activity concentration (AC50) is 13.2 µM (active). In addition, the IC50 in [12] was 20.9 µM (active).

One may read the inhibition as the relative decrease from the control value, in per cent. Regarding `O=C(Nc1nc2ccccc2n1CCN1CCOCC1)c1cccc([N+](=O)[O-])c1`, the parasite load remaining in experiment [1] is 33.2% (inactive). In addition, the viability in [1] was determined as 151%. Moreover, the inhibition in [14] is -2% (inactive). Besides, the fluorescence ratio (interference) in [15] is 1.1 (inactive). Further, the concentration at half-maximal activity (AC50) in [2] is 14.8 µM (active); in experiment [3] it was 10.5 µM (active). Besides, the compound was classed as inactive in experiment [12] and in experiment [16]. Besides, the fold change is 0.827 (inactive) in experiment [5] (setting [17]) and 1.35 in [5] (setting [18]). For the same compound, the cell count is 5540 in [5] (setting [19]) and 6700 in experiment [5] (setting [20]). Moreover, the z-score in [9] was 1.46 (inactive).
